Bioassay records: PubChem, several laboratories
Rows were chosen to be rich in hits. Some 3.4% of all compounds tested hit in one or more screens of this group.
sPLA2-III inh = human group III sPLA2 inhibitors, primary screen, biochemical, QFRET, BODIPY PC-A2 liposome substrate. QFRET BODIPY PC-A2 liposome hydrolysis, fluorescence. inhibition, % at 12.2 µM. 370,000 compounds, 0.56% hits. AID 743126, 2013;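 active = inhibition above mean plus 3 SD of compounds lying within the high and low control bounds, cut at about 19% in these data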;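 note: 0% = median of test compound wells and 100% = no enzyme DMSO wells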
CendR NRP1 mod = modulators of CendR peptide binding to NRP-1, primary screen, biochemical, fluorescence polarization, uHTS. Neuropilin-1 (Homo sapiens), O14786. FAM-RPARPAR peptide binding to NRP-1. inhibition, % at 25 µM. 360,000 compounds, 0.85% hits;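 active = inhibition or corrected inhibition above about 18%, plus a signal ratio from 0.5 to 1.5, limit read from the data, passing the limit was not always enough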
ADAM10 inh = human ADAM10 inhibitors, primary screen, biochemical, QFRET, HTS. recombinant ADAM10, EDANS/DABCYL FRET peptide cleavage, 3 h. inhibition, % at 7 µM. 370,000 compounds, 0.62% hits;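 active = inhibition above a per-campaign cutoff equal to the mean of compounds falling between control-based bounds plus 3 SD, cut at about 20% in these data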;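 note: 0% = DMSO wells while the 100% control is not disclosed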
KLK7 zymogen act = proKLK7 zymogen activators, primary screen, biochemical, fluorescence intensity; Kallikrein-7 (Homo sapiens), P49862; purified proKLK7, EDANS-DABCYL substrate fluorescence; 100% is mature enzyme control, 0% vehicle; activation, % at 7 µM; 370,000 compounds, 0.9% hits;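 active = activation above the mean of all tested compounds plus 3 SD, computed per campaign excluding outliers beyond control limits, cut at about 13% in these data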
ADAM17 inh = ADAM17 inhibitors, primary screen, biochemical, QFRET; AID 720648, 2013; 370,000 compounds, 0.83% hits; Disintegrin and metalloproteinase domain-containing protein 17 (Homo sapiens), P78536; inhibition, % at 6.95 µM; recombinant ADAM17, EDANS/DABCYL FRET peptide cleavage;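 active = inhibition above the mean of compounds lying between control limits plus 3 SD, set per campaign, cut at about 8.5% in these data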;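 note: 0% = DMSO-only wells as the low control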
Target sequence (P78536 215-824 limits assumed): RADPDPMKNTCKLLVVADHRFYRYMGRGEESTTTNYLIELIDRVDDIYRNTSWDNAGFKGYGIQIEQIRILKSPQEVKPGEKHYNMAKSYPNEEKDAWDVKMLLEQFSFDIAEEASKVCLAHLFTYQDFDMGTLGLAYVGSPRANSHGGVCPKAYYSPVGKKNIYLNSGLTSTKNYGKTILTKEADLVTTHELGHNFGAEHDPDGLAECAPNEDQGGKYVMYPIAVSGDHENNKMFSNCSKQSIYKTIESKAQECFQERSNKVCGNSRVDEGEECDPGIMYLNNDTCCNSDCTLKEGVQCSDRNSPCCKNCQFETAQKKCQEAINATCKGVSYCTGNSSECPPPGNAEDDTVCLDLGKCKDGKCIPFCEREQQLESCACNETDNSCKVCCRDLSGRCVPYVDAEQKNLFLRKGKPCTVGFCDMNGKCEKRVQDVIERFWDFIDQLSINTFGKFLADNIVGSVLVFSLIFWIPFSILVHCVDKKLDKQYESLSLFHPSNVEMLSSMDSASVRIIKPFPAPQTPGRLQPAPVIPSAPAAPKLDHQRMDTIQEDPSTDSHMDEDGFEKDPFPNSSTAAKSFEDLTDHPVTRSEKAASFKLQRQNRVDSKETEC
proKLK7 act conf = proKLK7 zymogen activators, confirmation, biochemical, fluorescence intensity, triplicate. shares compounds with KLK7 zymogen act. purified proKLK7, EDANS-DABCYL substrate fluorescence; scaled: vehicle 0, mature enzyme 100. activation, % at 7 µM. 3,200 compounds, 68% hits. AID 686949, 2013;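 active = activation, as change over the incubation, above the mean of all tested compounds plus 3 SD, cut at about 13% in these data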
EDANS interfere = EDANS-DABCYL substrate optical interference, artefact control for kallikrein-7 zymogen activator project, biochemical, fluorescence intensity, high throughput. no enzyme, 4 h; solvent 0%, active enzyme control 100%. shares compounds with KLK7 zymogen act. activation, % at 7 µM. AID 686952, 2013. 3,200 compounds, 80% hits;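 active = activation above the all-compound mean plus 3 SD, ignoring values outside control-based bounds, cut at about 4.8% in these data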;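 note: value is the 4 h activation minus the activation read at time zero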
K7 EDANS ctr = optically interferes with EDANS-DABCYL fluorescence, kallikrein-7 activator counter-screen. shares compounds with KLK7 zymogen act. EDANS-DABCYL peptide fluorescence interference, no enzyme. EC50, µM. 250 compounds, 20% hits. AID 720493;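 active = compounds that raise the fluorescence signal in this interference counterscreen, with EC50 at or below 10 µM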;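 note: intact quenched peptide substrate alone read at 355 nm excitation and 520 nm emission; signal is fluorescence gain from T0 to T4 after four hours at room temperature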
The depositor's hits bear a star; i = inactive; nt = no result given.

SMILES	sPLA2-III inh	CendR NRP1 mod	ADAM10 inh	KLK7 zymogen act	ADAM17 inh	proKLK7 act conf	EDANS interfere	others
COc1ccccc1CC(=O)Nc1ccc(NC(=O)c2cccs2)cc1	-5.5	12.6	0.8	52.0*	0.3	72.5*	59.5*	K7 EDANS ctr=8.18*
O=C(CCc1ccccc1)N[C@H]1[C@@H](OC(=O)c2ccco2)CCC[C@]12C(=O)N(Cc1ccccc1)c1ccccc12	-3.5	nt	5.0	-0.5	3.7	nt	nt
CC(=O)NC1=C(NC2CCS(=O)(=O)C2)C(=O)c2ccccc2C1=O (stereo unspecified)	1.6	2.4	1.1	0.0	3.8	nt	nt
COc1ccc(/C=C/C(=O)Nc2ccncc2)cc1OC	7.4	10.7	-497.1	17.4*	-169.7	12.8*	13.1*
O=C1c2ccccc2C(=O)N1c1nc2nccc(-c3ccccc3)n2n1	-0.4	-12.2	i	3.9	-353.3	nt	nt
C[C@@H]1CN([C@H](C)CO)C(=O)CCCn2nncc2CO[C@H]1CN(C)C(=O)Nc1ccc2c(c1)OCCO2	5.6	nt	4.4	-0.2	1.2	nt	nt
O=S(=O)(c1ccccc1)n1c(CN2CCOCC2)nc2ccccc21	0.5	nt	-3.2	0.0	0.2	nt	nt
O=C(c1cccn2c(=O)c3ccccc3nc12)N1CCN(Cc2ccc3c(c2)OCO3)CC1	-1.3	-10.5	i	15.5*	-172.6	21.6*	27.9*
Cc1cc2[nH]c(=O)c(=O)[nH]c2cc1S(=O)(=O)NC1CCC(C)CC1 (stereo unspecified)	1.6	-2.5	-318.1	14.8*	-94.0	7.5	4.1*
COC(=O)[C@]12C[C@H](CC(=O)NCC34CC5CC(CC(C5)C3)C4)C(=O)N(CCc3ccc(OC)c(OC)c3)C1=C[C@H](C(C)C)O[C@@H]2C1CC1	-10.7	nt	11.6	-0.4	2.7	nt	nt
CC(=O)Nc1cccc(NC(=O)c2ccc3c(c2)CCN3S(=O)(=O)c2ccccc2)c1	-7.5	-4.5	11.1	0.2	4.1	nt	nt
Nc1ccc2nc3c(=O)n(C4CCCCC4)c(=O)[nH]c3nc2c1	-249.2	129.3	-9.2	14.5*	-4.1	8.1	7.6*
Cc1cccc(CNC(=O)NC2CCCCN(Cc3cccc(Cl)c3)C2=O)c1 (stereo unspecified)	6.0	nt	-4.2	0.1	1.8	nt	nt
Cc1cc2nc(-c3ccc[nH]c3=O)[nH]c2cc1C	3.1	-0.7	i	67.8*	i	63.6*	70.8*
COc1cccc(C(=O)Oc2ccc3ccc(=O)oc3c2)c1	2.3	8.9	i	93.5*	-300.0	616.3*	656.0*
CSCCCNC(=O)Cn1nc(Cc2ccncc2)c2ccccc2c1=O	0.8	nt	-0.3	0.3	-2.2	nt	nt
CS(=O)(=O)NN1C(=O)c2ccccc2NC1c1cccs1 (stereo unspecified)	-2.6	0.0	i	63.2*	-198.9	-0.4	10.9*
O=C(NN=C1CCCC1)c1cc(Cl)cc(Cl)c1O	6.7	-2.5	-273.9	17.5*	-112.0	12.2	15.4*
CC(NC(=O)OC(C)(C)C)C(=O)Oc1ccc2ccc(=O)oc2c1 (stereo unspecified)	2.9	-2.3	i	89.4*	i	466.5*	445.2*
Nc1[nH]c2cc(Cl)ccc2c1C(=O)NCCc1ccc(Cl)cc1	-13.8	nt	8.7	-0.3	4.4	nt	nt
C[C@H](CO)N1C[C@H](C)[C@@H](CN(C)S(=O)(=O)c2ccc(F)cc2)Oc2ccc(NC(=O)Cc3ccccc3)cc2C1=O	-5.7	21.1	4.2	1.0	-2.2	nt	nt
COCCCNC(=O)COc1cc2c(c3oc(=O)c(C)c(C)c13)CCC(C)(C)O2	1.9	-8.1	i	18.5*	i	-94.0	-74.2
Cc1cc(OC[C@@H](O)CN2CCC(C(O)(c3ccccc3)c3ccccc3)CC2)ccc1Br	-13.9	nt	10.4	-0.5	6.7	nt	nt
CCOC(=O)c1c(NC(=S)Nc2ccc(Cl)cc2)sc2c1CCN(C)C2	-16.3	127.2	-94.4	17.8*	-24.6	20.0*	21.1*
COc1ccc2[nH]c3c(=O)n(Cc4ccncc4)cnc3c2c1	-0.4	-12.7	i	12.7*	-300.6	7.5	9.8*
SMILES	sPLA2-III inh	CendR NRP1 mod	ADAM10 inh	KLK7 zymogen act	ADAM17 inh	proKLK7 act conf	EDANS interfere	others
COc1ccc(Cc2noc(-c3ccc(C)cc3)n2)cc1	-4.7	3.2	-0.4	-0.5	-6.5	nt	nt
CC1(c2ccc(OC(F)F)cc2)NC(=O)N(CC(=O)Nc2ccc(F)cc2)C1=O (stereo unspecified)	-5.2	-3.6	7.9	-0.1	-0.6	nt	nt
O=C(NC1CC1)c1cccc(-c2cncc3nccn23)c1	2.6	-8.9	i	16.4*	-381.1	7.2	11.0*
O=C1NC(c2ccccc2)(c2ccccc2)C(=O)N1CNc1ccccn1	11.7	nt	-9.8	0.0	-4.5	nt	nt
Cc1ccc2nc3c(cc(C(N)=S)c(=N)n3CCCOC(C)C)c(=O)n2c1	14.1	-54.8	i	14.2*	-365.7	2.5	3.3
Cc1c(CCC(=O)O)c(=O)oc2c(C)c3occ(-c4ccc(Cl)cc4)c3cc12	-7.7	-152.3	-109.8	-7.8	-48.5	nt	nt
CCCCn1nc(C(=O)Oc2ccc3c(C)cc(=O)oc3c2)c2ccccc2c1=O	1.0	11.2	i	45.4*	i	64.0*	69.0*
CC1(C)CC(=O)c2cc(OCC(=O)NCCCN3CCN(c4ccccc4F)CC3)ccc2O1	-4.0	-17.2	-470.2	18.3*	-162.7	17.2*	21.5*
COc1ccc(-n2c(N)c(C#N)c3ccc([N+](=O)[O-])cc3c2=O)cc1	4.9	-12.3	-17.8	-0.5	-5.3	nt	nt
COc1ccc(C2=NS(=O)(=O)N(C)C(C(=O)Nc3ccc4c(c3)OCO4)=C2)cc1	-5.4	-7.4	-2.6	0.3	4.2	nt	nt
CN(Cc1ccccc1)C(=O)OCc1cn(Cc2ccc(Cl)cc2)nn1	-7.1	nt	1.5	0.2	-1.2	nt	nt
c1cc(-c2ccc(CN3CCOCC3)cc2)n2ccnc2c1	-3.6	-2.0	i	24.3*	-416.1	21.0*	21.6*
N=c1c(C(=O)NCCN2CCOCC2)cc2c(=O)n3ccccc3nc2n1CCCN1CCOCC1	9.2	6.3	i	14.4*	-381.1	4.0	5.0*
O=C(Nc1ccc(F)cc1)OCc1cn(Cc2cc(F)cc(F)c2)nn1	-3.9	nt	6.1	-0.1	1.5	nt	nt
COc1cc(NC(=O)c2cccs2)c(OC)cc1NC(=O)CCC(=O)Nc1ccc(C)cc1	0.4	-4.5	4.7	123.4*	2.0	-11.4	1.0
